Experimental data published in PubChem BioAssay AID1345083 (National Center for Advancing Translational Sciences (NCATS), 2018).
Out of some 94,000 compounds screened, about 6,200 (6.6%) were called active. Where a call stands in place of a potency, no number is given. Inconclusive results (about 31%) are left out. Calls come from the whole dose curve; as a rule, active = well fitted inhibition curve with a large enough effect; inconclusive = small, poorly fitted or top-dose-only effect; inactive = flat fitted curve, though single readings scatter. For the sample, actives were picked, then their nearest neighbours and some compounds at random.
Potency is the fitted concentration of half-maximal effect.

Experiment: Cytotoxic Profiling in HEK 293 Cell Line of Diverse Libraries Using Quantitative High-Throughput Screening; note: nearly all actives have a fitted effect of over 60% in size
Conditions: HEK 293 viability, ATP luminescence (CellTiter-Glo), 48-72 h; series mostly up to 115 µM
Text: Cell-based phenotypic screening is a commonly used approach to discover biological pathways, novel drug targets, chemical probes and high-quality hit-to-lead molecules. Many hits identified from high-throughput screening campaign are ruled out through a series of follow-up potency, selectivity/specificity, and cytotoxicity assays. Prioritization of molecules with little or no cytotoxicity for a more in-depth downstream evaluation influence the future direction of projects, so cytotoxicity profiling of the screening libraries at early stage is essential for increasing the likelihood of candidate success. In this study, we analyzed results from a cell-based cytotoxicity screening campaign, comprising nearly 10,000 compounds in NCATS annotated libraries, and over 100,000 compounds in a diversity library, evaluated in four normal cell lines (HEK 293, NIH 3T3, CRL-7250 and HaCat) and a cancer cell line (KB 3-1, a HeLa subline) with overall screening outcomes, hit rates, pan-activity and selectivity. For the annotated library, we also examined the primary targets and mechanistic pathways regularly associated with cell death. To our knowledge, this is the first study to use high-throughput screening to profile large libraries for cytotoxicity assessment in both normal and cancer cell lines. In summary, the results generated here constitutes a valuable resource for the scientific community and provides insight on identifying cytotoxic compounds with particular mechanisms of action, and prioritizing compounds with suitable cytotoxicity profile for further evaluation.
HEK 293 cells were seeded into white 1536-well plates using a Multidrop Combi peristaltic dispenser (ThermoFisher, Waltham, MA) at a density of 250 cells/well in 5 uL of medium respectively. A pintool (Kalypsys) was used to transfer 23 nL of compound solution to the 1536-well assay plates. After 48 or 72 hr incubation at 37 degree Celsius, 5% CO2 and 95% humidity, 2.5 uL of CellTiter-Glo (Promega) was dispensed into each well using a dispenser (Aspect Automation, St. Paul, MN) with solenoid valves (Lee Valves, Westbrook CT). Plates were left at room temperature for 10 min before imaging the ATP-coupled luminescence using a ViewLux microplate imager (PerkinElmer, Waltham, MA).
For `CN(C)CCNC(=O)c1nc2nc(-c3ccccc3)c(-c3cccc(F)c3)cc2n1C`, the Potency was 50.1 µM (active). In the case of `CNc1nc(C(=O)NCc2ccc3[nH]c(-c4ccc(F)cc4)c(C)c3c2)cs1`, the Potency is reported as 39.8 µM (active). For `CNc1ncc(C(=O)N[C@@H]2COCC[C@@H]2OCc2c(C)noc2C)cn1`, the Potency was “inactive”. For `O=C(CCc1ccc2c(c1)CNCCO2)NCC1CC1`, the Potency was “inactive”. With `NCC(=O)N1CCCC2(Cc3ccccc3CN2C(=O)c2cccc(Cl)c2)C1` (configuration not stated) the Potency was 70.8 µM (active). With `CCN1c2cc(C(=O)NCc3ccccc3C(F)(F)F)ccc2C(=O)N2CCCCCC21` (configuration not stated) the Potency was 39.8 µM (active). In the case of `COc1cccc(CN2Cc3nc(-c4cc(F)cc(F)c4)ccc3OCC2=O)c1`, the Potency is reported as 63.1 µM (active). In the case of `COCCc1noc(CC2CCOC3(CCN(C(=O)C4CCCC4)CC3)C2)n1` (configuration not stated), the Potency is reported as “inactive”. In the case of `Cc1noc(C)c1S(=O)(=O)N1CCC(c2noc(-c3ccccn3)n2)C1` (configuration not stated), the Potency is reported as “inactive”. In the case of `c1coc(-c2ccnc3nc(C4CC4)nn23)c1`, the Potency is reported as “inactive”. In the case of `CN(C)CCN(C)C(=O)c1ccc2c(c1)NC(C)(COc1ccc3[nH]ccc3c1)CO2` (configuration not stated), the Potency is reported as 112 µM (active). In the case of `O=C1CC2(CCN(C(=O)C3CCN(C(=O)Cc4ccccn4)CC3)CC2)Oc2ccccc2N1`, the Potency is reported as “inactive”. In the case of `CC(=O)N1CCc2[nH]cnc2C12CCN(C(=O)c1ccc(=O)[nH]c1)CC2`, the Potency is reported as “inactive”. With `COc1ccc(C(=O)NCc2nnc3ccc(-c4ccccc4)nn23)c(OC)n1` the Potency was “inactive”. With `O=C(O)C[C@@H]1CCN(C(=O)C2CCCCC2)C[C@@H]1CCN1CCN(c2ccccc2)CC1` the Potency was “inactive”. With `O=C(NCc1c[nH]c2ncccc12)c1ccccc1F` the Potency was “inactive”. With `Cc1cnc(C2CCC2)n1CC1CCN(C(=O)c2ccncc2)C1` (configuration not stated) the Potency was “inactive”. In the case of `CC(C)CN1C(=O)c2cccn2CC1C(=O)NC1CCS(=O)(=O)C1` (configuration not stated), the Potency is reported as “inactive”. With `CCCN1C(=O)NC(CC(=O)N2CCC(O)(c3ccc(C)cn3)CC2)C1=O` (configuration not stated) the Potency was “inactive”. For `CN(C)C(=O)c1n[nH]c2c1CN(C(=O)c1ccccc1Br)CC2`, the Potency was “inactive”. With `O=C(C1Cn2cccc2C(=O)N1Cc1ccccc1)N1CCOCC1` (configuration not stated) the Potency was “inactive”. In the case of `CN(C)[C@@H]1[C@@H](NC(=O)CCn2cnc3ccccc3c2=O)[C@H]2CCO[C@H]21`, the Potency is reported as “inactive”. For `Cc1cccc(-c2cnc3n[nH]c(-c4ccc5c(c4)OCO5)c3n2)c1`, the Potency was 70.8 µM (active). In the case of `COc1cc(-c2ccccc2C#N)cc(OC)c1OC`, the Potency is reported as “inactive”. For `COc1ccc(C2Cn3nnc(C(=O)N4CCC(C(=O)NCc5ccc(C)cc5)CC4)c3CO2)cc1` (configuration not stated), the Potency was “inactive”. In the case of `CCOc1ccc2c(n1)CCN(C(=O)Nc1ccc(OC)cc1C)C2`, the Potency is reported as “inactive”. In the case of `COc1cccc(-c2cc(C(=O)Nc3cccc(F)c3)c3cnn(C)c3n2)c1`, the Potency is reported as 44.7 µM (active). With `CC(C)NC(=O)NC1CCN(c2ccc3nnc(-c4ccccc4)n3n2)C1` (configuration not stated) the Potency was “inactive”. With `CN(C)C[C@H]1O[C@@H]2C[C@@H](CC(=O)N3CCC(F)(F)C3)O[C@@H]2[C@@H]1O` the Potency was “inactive”. For `Cc1ccc(N2Cc3c(NCC4CC4)ncnc3N(C)CC2=O)cc1`, the Potency was “inactive”. In the case of `Cc1cc(C)n(CC(=O)N2CCCC3(C2)Nc2cccnc2NC3=NC2CCCC2)n1` (configuration not stated), the Potency is reported as “inactive”. For `NC(=O)[C@H](Cc1cccs1)NC(=O)[C@@H]1C[C@@H](NC(=O)c2cnccn2)CCN1C(=O)COCC(=O)O`, the Potency was “inactive”. With `CN1CCCN(c2ccc(C(=O)N3CCC(N4CCOCC4)CC3)cn2)CC1` the Potency was “inactive”. For `Cc1ccc([S+](=O)([O-])N2CCN(C(=O)c3nc4cccnc4n(C4CCCC4)c3=O)CC2)cc1`, the Potency was 39.8 µM (active). In the case of `O=C(O)c1cccc(-c2ccccn2)c1`, the Potency is reported as “inactive”. With `CCCn1cc(C(=O)N2C[C@H](c3ccccc3)[C@@H](N)C2)c(C)n1` the Potency was “inactive”. In the case of `O=C(c1ccccc1Cl)N1CCN(C(=O)c2nc3cccnc3n(Cc3ccccc3)c2=O)CC1`, the Potency is reported as “inactive”. For `CSCC(=O)N1CCc2[nH]nc(-c3ccc4c(c3)OCO4)c2C1`, the Potency was “inactive”. In the case of `CCn1ncc(N2CCC(NC(=O)C(C)c3ccccc3)CC2)cc1=O` (configuration not stated), the Potency is reported as “inactive”. With `COc1ccc(NC(=O)N[C@@H]2C=C[C@@H](c3c(C)nn(-c4ccc(C(C)(C)C)cc4)c3C)C2)cc1` the Potency was 31.6 µM (active). With `CN(C)C(C(=O)N1CCC(N2CCSCC2)CC1)c1cccc(F)c1` (configuration not stated) the Potency was “inactive”. With `CN1CCN(C(=O)c2ccc3c(c2)OCCO3)CC1=O` the Potency was “inactive”. In the case of `CN1CCCCCCN(C(=O)Nc2ccccc2)CCC1=O`, the Potency is reported as “inactive”. With `CC(C)CC(=O)N1CCCN(c2nnc3ccccn23)CC1` the Potency was “inactive”. In the case of `O=C1CCCCC(CNC(=O)c2cccc(F)c2)N1` (configuration not stated), the Potency is reported as “inactive”. For `Cc1ccccc1C(=O)N1C(C(=O)NCC2CCCO2)COC12CCN(C(=O)c1cccs1)CC2` (configuration not stated), the Potency was “inactive”. With `Cc1nnc2n1C(C)CN(C(=O)CCCc1nc(-c3ccncc3)no1)C2` (configuration not stated) the Potency was “inactive”. In the case of `NC(=O)CCNC(=O)C1=C[C@@H](NC(=O)Nc2ccccc2Br)[C@@H](O)[C@H](O)C1`, the Potency is reported as “inactive”. In the case of `Cc1ccc(-c2cccc(CN3CCCC(NC(=O)c4ccc(C(F)(F)F)cc4)C3)c2)cc1Cl` (configuration not stated), the Potency is reported as “inactive”. With `CN(c1ccccc1)c1cc(=O)c2ccnc(Nc3cccc([S+](C)(=O)[O-])c3)c2o1` the Potency was 100 µM (active). With `OC1CC(c2cc(N3CCC(c4nnc5n4CCCCC5)CC3)ncn2)C1` (configuration not stated) the Potency was “inactive”. In the case of `COC(=O)N1CCC2(CC1)C(=NC1CCCC1)NC(=O)N2c1cc(F)cc(F)c1`, the Potency is reported as “inactive”.
